Screening data: PubChem BioAssay, National Center for Advancing Translational Sciences (NCATS)
Pol III holo inh – DNA polymerase III holoenzyme inhibition. Potency, µM (highest dose often 57.1 µM). actives 0.25% (n = 71,000). reconstituted DNA polymerase III holoenzyme replication, biochemical. AID 603
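Reconstituted *E. coli* holoenzyme (0.35 nM Pol III, 1 nM beta, 154 nM SSB, 2 nM primase) was preincubated with compound for 15 min at RT. Synthesis on 1.4 nM ssM13Gori ran 35 min, then was stopped with PicoGreen/EDTA and read as dsDNA fluorescence.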
ERK AVP block – blocks ERK signaling stimulated by vasopressin; HEK293-V1b, vasopressin-stimulated pERK AlphaScreen; Potency, µM (doses to about 57.5 µM), hits mostly inhibitors; actives 0.99% (n = 72,000); further: nearly all actives have a fitted effect of over 55% in size
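Overnight-seeded V1b-HEK293 cells in 1% FBS got compound, then vasopressin (25 nM final, 5 min, 37C), then lysis buffer. AlphaScreen detection of phospho-ERK; activity normalized to basal and full-stimulation controls.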
p53ts 39C kill – p53ts cell cytotoxicity, nonpermissive temperature; AID 902; H1299-p53A138V viability at 39C, ATP luminescence, 24 h; actives 1.5% (n = 130,000); Potency, µM (top dose mostly 46.1 µM), actives largely listed as cytotoxic; further: nearly all actives have a fitted effect of over 55% in size
Tau filament bind – binds recombinant human tau filaments. recombinant tau filaments, thioflavin S fluorescence, 15 h; filaments grown with octadecylsulfate alongside compound. P10636. actives 2% (n = 71,000). Potency, µM (top dose mostly 57.1 µM);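 further: actives lower thioflavin S fluorescence by blocking filaments or displacing dye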
Target sequence (P10636 whole entry, looked up): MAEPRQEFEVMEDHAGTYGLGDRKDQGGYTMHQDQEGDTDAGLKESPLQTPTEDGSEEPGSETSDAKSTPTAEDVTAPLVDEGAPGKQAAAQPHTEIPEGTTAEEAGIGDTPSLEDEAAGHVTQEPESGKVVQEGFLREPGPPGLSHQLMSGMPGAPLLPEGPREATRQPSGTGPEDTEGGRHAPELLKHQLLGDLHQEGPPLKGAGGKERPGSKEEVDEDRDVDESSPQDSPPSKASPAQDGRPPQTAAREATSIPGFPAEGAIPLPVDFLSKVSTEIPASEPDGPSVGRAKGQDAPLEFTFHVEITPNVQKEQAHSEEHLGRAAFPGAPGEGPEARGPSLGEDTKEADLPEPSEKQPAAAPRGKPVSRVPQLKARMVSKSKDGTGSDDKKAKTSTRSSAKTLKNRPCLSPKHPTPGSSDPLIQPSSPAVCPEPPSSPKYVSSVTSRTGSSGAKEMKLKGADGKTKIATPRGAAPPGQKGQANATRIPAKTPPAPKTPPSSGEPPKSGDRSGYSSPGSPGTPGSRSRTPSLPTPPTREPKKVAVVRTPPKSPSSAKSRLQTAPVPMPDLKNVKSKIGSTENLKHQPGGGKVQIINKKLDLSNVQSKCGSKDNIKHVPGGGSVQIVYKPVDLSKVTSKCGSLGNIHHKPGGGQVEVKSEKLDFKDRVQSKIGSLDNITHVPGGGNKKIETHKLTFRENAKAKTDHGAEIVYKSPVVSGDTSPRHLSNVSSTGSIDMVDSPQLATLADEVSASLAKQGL
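Assay mix: 1 uM His-tagged tau, 30 uM sodium octadecylsulfate, thioflavine S dye in HEPES/NaCl/DTT buffer. Compound is added prior to the inducer. Fluorescence after 15 h at 37 C.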
p53ts 32C kill – cytotoxicity in p53ts cells at permissive temperature | H1299-p53A138V at 32C, ATP luminescence viability, 24 h | Potency, µM (doses to about 46.1 µM), most hits filed as cytotoxic | actives 0.93% (n = 130,000); further: nearly all actives have a fitted effect of over 55% in size
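H1299-p53 A138V cells (temperature-sensitive p53) exposed 24 h to up to 46 uM compound at 32C, where p53 is wild-type in conformation. Viability read as ATP luminescence and normalised to DMSO and 100 uM tamoxifen. AC50 fitted with the Hill equation.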
YjeE inh – inhibitors of E. coli YjeE (TsaE) | P0AF67 | purified YjeE enzyme, qHTS inhibition assay | Potency, µM | actives 0.05% (n = 71,000)
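Purified YjeE (10 uM) with BODIPY Texas Red-labeled ADP probe (2 uM); compounds pin-transferred, 15 min at room temperature. Binding inhibition read as decreased fluorescence polarization; ADP titration as control.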
Numbers stand for hits; 0 = inactive; ? = inconclusive; - = no result shown; [ ] = dose if it differs, or a comment. Hits are enriched below; roughly 3.2% of the tested compounds scored in any of these assays. The call rests on the fitted dose curve; in most records, active means well fitted curve in the direction sought with a large enough effect; inconclusive means small, poorly fitted or top-dose-only effect, or another doubt; inactive means no such curve, though single readings can be large; an effect the other way counts as inactive or inconclusive.

SMILES	Pol III holo inh	ERK AVP block	p53ts 39C kill	Tau filament bind	p53ts 32C kill	YjeE inh
Cc1nn(C)cc1CNC(=O)c1cnn2c(C(F)F)cc(C3CC3)nc12	0	7.9µM	0	0	0	0
COc1cccc(NC(=O)CSc2nc(C)c(Cc3ccccc3)c(=O)[nH]2)c1	-	-	0	-	0	-
CCOc1ccc(CCNC(=O)c2cc3c(=O)n(C)c4ccccc4c3n2C)cc1OCC	-	-	?	-	0	-
CCOc1ccccc1NC(=O)CC(c1ccc(F)cc1)N1Cc2ccccc2C1=O (stereo not given)	-	-	0	-	0	-
CCOc1cc(S(=O)(=O)NC2CCCCCC2)ccc1F	0	0	0	0	0	0
COC1C=CO[C@@]2(C)Oc3c(C)c(O)c4c(O)c(c5c(nc6cc(C)ccn65)c4c3C2=O)NC(=O)/C(C)=C\C=CC(C)C(O)[C@@H](C)C(O)C(C)[C@@H](OC(C)=O)C1C (stereo not given in full)	-	?	0	-	0	-
COc1ccccc1N1CCN(CC(O)COc2cc(C)cc(C)c2)CC1 (stereo not given)	-	-	0	-	0	-
c1ccc2c(c1)CCN(c1nc3cc4c(cc3s1)OCCO4)C2	0	0	2µM	0	1.6µM	0
Cc1cccc2nc(-c3cccnc3)c(Nc3ccc(C(C)C)cc3)n12	-	-	0	-	0	-
COc1cc(NC(=O)Cn2nc(C(F)(F)F)c3c2CCC3)cc(OC)c1OC	-	-	0	-	0	-
O=c1cc(-c2ccc(O)c(O)c2)oc2ccccc12	-	7.9µM	0	-	0	-
COc1ccc(OC)c(N2C(=O)[C@@H]3C(c4ccccc4Cl)=NO[C@@H]3C2=O)c1	32µM	0	0	?	0	0
COc1ccc2c(c1)N(CC[C@H]1CCCCN1C)c1ccccc1S2	0[11.4 µM]	0[11.5 µM]	0[9.22 µM]	2.5µM	0[9.22 µM]	0
N#CC1=C(N)n2c(s/c(=C\c3ccco3)c2=O)=C(C#N)C1c1ccco1 (stereo not given)	0	0	0	0	0	0
C=CCCCCCCCCCCCc1ccco1	-	0	0	-	0	-
COc1ccc(S(=O)(=O)Nc2ccc3c(c2)OCO3)cc1OC	0	0	0	25µM	0	0
O=C(Nc1nc2ccccc2[nH]1)c1ccc(F)cc1	0	0	2µM	0	3.2µM	0
O=S(=O)(c1ccc2c(c1)OCCO2)N1CCN(c2nc3ccccc3s2)CC1	0	0	0	0	0	0
CC(=O)Nc1cccc(NC(=O)c2cc3ccccc3o2)c1	0	?	6.3µM	0	13µM	0
CCOC(=O)Cc1csc(NC(=O)CSc2ncnc3c2cnn3-c2ccc(OC)cc2)n1	0	5µM	?	0	0	0
CC(C)c1nnc(NC(=O)c2nc(SCc3ccc(F)cc3)ncc2Cl)s1	-	-	0	-	0	-
Cc1c(C(=O)N(C)C)sc2c1c(=O)n(-c1ccc(Cl)c(Cl)c1)c(=O)n2CC(=O)N1CCCCC1C (stereo not given)	-	-	0	-	0	-
O=C(Nc1ccc2c(c1)OCCO2)NC1CCCCC1	0[11.4 µM]	0	10µM	0[11.4 µM]	7.9µM	0
N=C1N=C(N)c2cc3ccccc3cc21	0	0	?	2.5µM	0[1.84 µM]	0
CCCCC(=O)Nc1ccc(N2CCN(C(=O)CC)CC2)cc1	0	25µM	0	0	0	0
SMILES	Pol III holo inh	ERK AVP block	p53ts 39C kill	Tau filament bind	p53ts 32C kill	YjeE inh
COc1ccccc1N1CCN(c2nc3ccc(C)cc3n3nnnc23)CC1	-	-	0	-	0	-
CC(=O)Nc1ccc(N/C=C/C(=O)c2ccc(C)o2)cc1	0	?	0	0	0	0
N#C/C(=C(/N)Sc1ccc(N)cc1)c1ccccc1C(F)(F)F	-	0.32µM	0	-	0	-
O=C(Nc1ccc2nc(SCCOc3ccccc3)sc2c1)c1ccc2c(c1)OCO2	-	-	0	-	0	-
COc1ccc(S(=O)(=O)Nc2ccc3c(c2)OCO3)cc1C(=O)O	-	-	0	-	0	-
C=CCOCC1CN2C(CCC(C)C2c2ccc(Br)cc2)C(=O)O1 (stereo not given)	-	0[11.5 µM]	0[9.22 µM]	-	0[9.22 µM]	-
CN1CCc2c(cc(O)c(O)c2Cl)[C@H](c2cccc(Cl)c2)C1	0	0	0	0	0	0
Nc1nc(-c2cc(-c3cccc4ccccc34)nc(N)n2)cc(-c2cccc3ccccc23)n1	0[11.4 µM]	0[11.5 µM]	0[9.22 µM]	0[11.4 µM]	0[9.22 µM]	0
CN(C)c1cc(O)c(C(=S)Nc2ccccc2)c(N(C)C)c1	0	0	0	0	0	0
Cc1cc(C)n(-c2ccc(C(=O)Nc3ccccn3)cc2)n1	0	0	10µM	0	13µM	0
c1ccc(-c2ccc(-c3nc(-c4ccccn4)no3)cc2)cc1	0	0	3.2µM	0	1.6µM	0
CCOC(=O)c1c(C)c(C(=O)Nc2ccc3c(c2)OCO3)c(C)n1C	0	0	0	0	0	0
CCN(CCCNC(=O)c1cc2c(=O)n(C)c3ccccc3c2s1)c1ccccc1	-	-	?	-	0	-
Cc1ccccc1Cn1c2ccccc2c2cnn(CC(=O)NCCc3ccccc3)c(=O)c21	-	-	?	-	0	-
O=c1cc(-c2ccc(O)cc2)oc2cc(O)ccc12	-	?	0	-	0	-
Cc1cnc(CNc2ncncc2-c2ccc3c(c2)OCO3)cn1	0	?	0	0	0	0
NCCCCCCNS(=O)(=O)c1cccc2ccccc12	0	0	0	0	0	0
Cn1cc(C(=O)c2ccc(F)cc2)cc1-c1nc2ccccc2n1C	0	25.1µM	0	0	0	0
Cn1c(=O)[nH]c(=O)c2c1nc(N(CCO)Cc1ccccc1)n2CCCc1ccccc1	0	0	0	0	0	0
CCOc1ccc(C2c3[nH]c4ccccc4c3CCN2C(=O)CSc2ccccc2)cc1 (stereo not given)	-	-	0	-	0	-
CCCCN(CC)C(=O)Nc1ccc2c(c1)N(C)C(=O)c1ccccc1S2	-	-	25µM	-	0	-
O=C(Nc1ccc2c(c1)OCCO2)c1ccccc1F	0[11.4 µM]	0	7.9µM	?	5µM	0
COC(=O)C1C(=O)C2=C(CC1C)NC(C)=C(C(=O)OC1CCCCC1)C2c1ccc(N(C)C)cc1 (stereo not given)	0	0	0	25.1µM	0	0
CCOC(=O)CSc1nc2ccc(NC(=O)c3ccc(C)cc3)cc2s1	-	-	10µM	-	13µM	-
O=C(Nc1cccc(C(=O)N2CCCCC2)c1)c1nsc2ccccc12	-	-	10µM	-	15.8µM	-
Cc1ccc(C(=O)Nc2ccc(Cl)cn2)cc1	0	0	?	0	7.94µM	0
Cc1cc2nc(-c3ccc(SCC(=O)N4CCN(C(=O)c5ccco5)CC4)nc3)[nH]c2cc1C	0	0	5µM	0	6.3µM	0
Cc1ccc2c(c1)-c1c(ssc1=S)C(C)(C)N2C(=O)CSc1nncn1C	0	0	0	7.9µM	0	0
O=C(COc1ccccc1)NCc1ccc2c(c1)CCN2C(=O)c1ccc(Cl)cc1	-	-	0	-	0	-
